Hit rate of the full screen: of about 5,500 compounds, about 2,000 (36%) were called active. Another 18% or so got no clear call; they are omitted. Cut-off read from the data, not from the text of the source: active = normalized growth mostly below about 0.91 (no sharp cut-off); inconclusive = no clear call, values can overlap the other calls; inactive = mostly above about 0.92. The list shows a part of the results.
Experiment: chemical genetic growth profiling, strain panel (AID 1159580);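 note: tested at 20 µM; growth read once vehicle control cultures reached saturation at 30 °C; 1 = growth at the plate median or of vehicle wells; lower values mean less growth of the strain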
Conditions: growth OD

Measured: normalized growth

CCCCOc1ccc(OCCCN2CCOCC2)cc1
active: S. cerevisiae deletion strains, locus YJR075W, strain HOC1, stronger effect = lower value 0.806 | S. cerevisiae deletion strains, locus YKL190W, strain CNB1, stronger effect = lower value 0.871 | S. cerevisiae deletion strains, locus YKR001C, strain vps1, stronger effect = lower value 0.572 | S. cerevisiae deletion strains, locus YLR262C, strain YPT6 (second series), stronger effect = lower value 0.771 | S. cerevisiae deletion strains, locus YLR268W, strain sec22, stronger effect = lower value 0.873 | S. cerevisiae deletion strains, locus YLR320W, strain mms22, stronger effect = lower value 0.609 | S. cerevisiae deletion strains, locus YLR418C, strain cdc73, stronger effect = lower value 0.736 | S. cerevisiae deletion strains, locus YML032C, strain rad52, stronger effect = lower value 0.848 | S. cerevisiae deletion strains, locus YMR223W, strain ubp8, stronger effect = lower value 0.88 | S. cerevisiae deletion strains, locus YNL067W, strain RPL9B, stronger effect = lower value 0.829 | S. cerevisiae deletion strains, locus YNL071W, strain lat1, stronger effect = lower value 0.663 | S. cerevisiae deletion strains, locus YNL233W, strain BNI4, stronger effect = lower value 0.767 | S. cerevisiae deletion strains, locus YNL248C, strain rpa49, stronger effect = lower value 0.769 | S. cerevisiae deletion strains, locus YNL307C, strain MCK1, stronger effect = lower value 0.649 | S. cerevisiae deletion strains, locus YNR052C, strain pop2, stronger effect = lower value 0.83 | S. cerevisiae deletion strains, locus YOL006C, strain TOP1, stronger effect = lower value 0.239 | S. cerevisiae deletion strains, locus YOR001W, strain rrp6, stronger effect = lower value 0.8 | S. cerevisiae deletion strains, locus YOR070C, strain gyp1, stronger effect = lower value 0.632 | S. cerevisiae deletion strains, locus YOR184W, strain ser1, stronger effect = lower value 0.742 | S. cerevisiae deletion strains, locus YOR270C, strain vph1, stronger effect = lower value 0.41 | S. cerevisiae deletion strains, locus YPL051W, strain arl3, stronger effect = lower value 0.873 | S. cerevisiae deletion strains, locus YPR163C, strain tif3, stronger effect = lower value 0.765 | S. cerevisiae deletion strains, strain wtn01, stronger effect = lower value 0.856 | S. cerevisiae strains, strain wild type, stronger effect = lower value 0.895
inactive: S. cerevisiae deletion strains, locus YKL009W, strain mrt4, stronger effect = lower value 1 | S. cerevisiae deletion strains, locus YKL068W, stronger effect = lower value 0.998 | S. cerevisiae deletion strains, locus YKL085W, strain MDH1 (second series), stronger effect = lower value 0.997 | S. cerevisiae deletion strains, locus YKL085W, strain MDH1, stronger effect = lower value 0.997 | S. cerevisiae deletion strains, locus YKL160W, strain elf1, stronger effect = lower value 0.914 | S. cerevisiae deletion strains, locus YKR026C, strain gcn3, stronger effect = lower value 0.985 | S. cerevisiae deletion strains, locus YKR091W, strain srl3, stronger effect = lower value 0.992 | S. cerevisiae deletion strains, locus YLL001W, strain dnm1, stronger effect = lower value 0.944 | S. cerevisiae deletion strains, locus YLL026W, stronger effect = lower value 0.98 | S. cerevisiae deletion strains, locus YLL041C, strain sdh2, stronger effect = lower value 0.958 | S. cerevisiae deletion strains, locus YLR027C, strain aat2, stronger effect = lower value 0.977 | S. cerevisiae deletion strains, locus YLR039C, strain RIC1, stronger effect = lower value 1.22 | S. cerevisiae deletion strains, locus YLR058C, strain SHM2, stronger effect = lower value 0.908 | S. cerevisiae deletion strains, locus YLR102C, strain apc9, stronger effect = lower value 0.989 | S. cerevisiae deletion strains, locus YLR113W, strain HOG1, stronger effect = lower value 1.03 | S. cerevisiae deletion strains, locus YLR221C, strain rsa3, stronger effect = lower value 0.919 | S. cerevisiae deletion strains, locus YLR258W, strain gsy2, stronger effect = lower value 0.946 | S. cerevisiae deletion strains, locus YLR262C, strain YPT6, stronger effect = lower value 1.16 | S. cerevisiae deletion strains, locus YLR330W, strain CHS5, stronger effect = lower value 0.969 | S. cerevisiae deletion strains, locus YLR342W, strain FKS1 (second series), stronger effect = lower value 0.87 | S. cerevisiae deletion strains, locus YLR342W, strain FKS1, stronger effect = lower value 0.985 | S. cerevisiae deletion strains, locus YLR357W, strain rsc2, stronger effect = lower value 1.08 | S. cerevisiae deletion strains, locus YLR370C, strain arc18, stronger effect = lower value 0.986 | S. cerevisiae deletion strains, locus YLR371W, strain rom2, stronger effect = lower value 0.965 | S. cerevisiae deletion strains, locus YLR384C, strain iki3, stronger effect = lower value 0.934 | S. cerevisiae deletion strains, locus YML016C, strain PPZ1, stronger effect = lower value 0.985 | S. cerevisiae deletion strains, locus YML120C, strain ndi1, stronger effect = lower value 1.01 | S. cerevisiae deletion strains, locus YML124C, strain tub3, stronger effect = lower value 0.997 | S. cerevisiae deletion strains, locus YMR058W, strain fet3, stronger effect = lower value 0.927 | S. cerevisiae deletion strains, locus YMR078C, strain ctf18, stronger effect = lower value 0.975 | S. cerevisiae deletion strains, locus YMR125W, strain sto1, stronger effect = lower value 0.973 | S. cerevisiae deletion strains, locus YMR129W, stronger effect = lower value 1 | S. cerevisiae deletion strains, locus YMR205C, strain PFK2, stronger effect = lower value 0.897 | S. cerevisiae deletion strains, locus YMR231W, strain pep5, stronger effect = lower value 0.967 | S. cerevisiae deletion strains, locus YMR263W, strain SAP30, stronger effect = lower value 0.946 | S. cerevisiae deletion strains, locus YMR307W, strain GAS1, stronger effect = lower value 1 | S. cerevisiae deletion strains, locus YNL128W, strain TEP1, stronger effect = lower value 0.986 | S. cerevisiae deletion strains, locus YNL153C, strain GIM3, stronger effect = lower value 0.903 | S. cerevisiae deletion strains, locus YNL183C, strain NPR1, stronger effect = lower value 0.917 | S. cerevisiae deletion strains, locus YNL209W, strain ssb2, stronger effect = lower value 0.965 | S. cerevisiae deletion strains, locus YNL250W, strain rad50, stronger effect = lower value 0.963 | S. cerevisiae deletion strains, locus YNL271C, strain bni1, stronger effect = lower value 0.966 | S. cerevisiae deletion strains, locus YNL298W, strain CLA4, stronger effect = lower value 0.975 | S. cerevisiae deletion strains, locus YNL322C, strain KRE1 (second series), stronger effect = lower value 1.02 | S. cerevisiae deletion strains, locus YNL322C, strain KRE1, stronger effect = lower value 0.977 | S. cerevisiae deletion strains, locus YNR049C, strain mso1, stronger effect = lower value 0.978 | S. cerevisiae deletion strains, locus YOL012C, strain htz1 1.06 | S. cerevisiae deletion strains, locus YOL147C, strain pex11, stronger effect = lower value 0.962 | S. cerevisiae deletion strains, locus YOR061W, strain CKA2, stronger effect = lower value 0.987 | S. cerevisiae deletion strains, locus YOR069W, strain VPS5, stronger effect = lower value 0.995 | S. cerevisiae deletion strains, locus YOR080W, strain dia2, stronger effect = lower value 0.985 | S. cerevisiae deletion strains, locus YOR083W, strain WHI5, stronger effect = lower value 0.931 | S. cerevisiae deletion strains, locus YOR106W, strain vam3, stronger effect = lower value 0.875 | S. cerevisiae deletion strains, locus YOR136W, strain idh2, stronger effect = lower value 0.962 | S. cerevisiae deletion strains, locus YOR144C, strain elg1, stronger effect = lower value 0.994 | S. cerevisiae deletion strains, locus YOR231W, strain MKK1, stronger effect = lower value 0.984 | S. cerevisiae deletion strains, locus YOR265W, strain rbl2, stronger effect = lower value 0.967 | S. cerevisiae deletion strains, locus YOR290C, strain snf2, stronger effect = lower value 0.917 | S. cerevisiae deletion strains, locus YOR316C, strain cot1, stronger effect = lower value 0.99 | S. cerevisiae deletion strains, locus YPL055C, strain LGE1, stronger effect = lower value 0.857 | S. cerevisiae deletion strains, locus YPL078C, strain atp4, stronger effect = lower value 0.941 | S. cerevisiae deletion strains, locus YPL106C, strain sse1, stronger effect = lower value 1.09 | S. cerevisiae deletion strains, locus YPL240C, strain hsp82, stronger effect = lower value 0.982 | S. cerevisiae deletion strains, locus YPL241C, strain CIN2, stronger effect = lower value 0.992 | S. cerevisiae deletion strains, locus YPL256C, strain CLN2, stronger effect = lower value 1.02 | S. cerevisiae deletion strains, locus YPR119W, strain clb2, stronger effect = lower value 1.01 | S. cerevisiae deletion strains, locus YPR141C, strain kar3, stronger effect = lower value 0.984 | S. cerevisiae deletion strains, locus YPR167C, strain met16, stronger effect = lower value 0.977

From PubChem BioAssay AID1159580 (chemical genetic matrix, 2015)
